Measurements published in PubChem BioAssay AID1159580 (chemical genetic matrix, 2015).
Hit rate of the full screen: of about 5,500 compounds, about 2,000 (36%) were called active. About 18% were inconclusive and are not listed. Cut-off read from the data, not from the text of the source: active = normalized growth mostly below about 0.91 (no sharp cut-off); inconclusive = no clear call, values can overlap the other calls; inactive = mostly above about 0.92. Some of the results follow.

Test: chemical genetic growth profiling, strain panel (AID 1159580);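 note: tested at 20 µM; growth read once vehicle control cultures reached saturation at 30 °C; 1 = growth at the plate median or of vehicle wells; lower values mean less growth of the strain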
Conditions: S. cerevisiae deletion strains, growth OD
[1] = locus YAR019C, strain CDC15, stronger effect = lower value
[2] = locus YBL105C, strain PKC1, stronger effect = lower value
[3] = locus YBR135W, strain CKS1, stronger effect = lower value
[4] = locus YBR136W, strain MEC1, stronger effect = lower value
[5] = locus YBR160W, strain CDC28, stronger effect = lower value
[6] = locus YDL017W, strain CDC7, stronger effect = lower value
[7] = locus YDL028C, strain MPS1, stronger effect = lower value
[8] = locus YDL101C, strain DUN1, stronger effect = lower value
[9] = locus YDL108W, strain KIN28, stronger effect = lower value
[10] = locus YDL132W, strain cdc53, stronger effect = lower value
[11] = locus YDL214C, strain PRR2, stronger effect = lower value
[12] = locus YDR052C, strain DBF4, stronger effect = lower value
[13] = locus YDR054C, strain cdc34, stronger effect = lower value
[14] = locus YDR226W, strain ADK1, stronger effect = lower value
[15] = locus YDR477W, strain SNF1, stronger effect = lower value
[16] = locus YER123W, strain YCK3, stronger effect = lower value
[17] = locus YER133W, strain GLC7, stronger effect = lower value
[18] = locus YFL009W, strain cdc4, stronger effect = lower value
[19] = locus YFL029C, strain CAK1, stronger effect = lower value
[20] = locus YFR003C, strain YPI1, stronger effect = lower value
[21] = locus YFR019W, strain FAB1, stronger effect = lower value
[22] = locus YFR028C, strain CDC14, stronger effect = lower value
[23] = locus YGR040W, strain KSS1, stronger effect = lower value
[24] = locus YGR052W, strain FMP48, stronger effect = lower value
[25] = locus YGR092W, strain DBF2, stronger effect = lower value
[26] = locus YHR030C, strain SLT2, stronger effect = lower value
[27] = locus YHR079C, strain IRE1, stronger effect = lower value
[28] = locus YHR082C, strain KSP1, stronger effect = lower value
[29] = locus YHR205W, strain SCH9, stronger effect = lower value
[30] = locus YIL147C, strain SLN1, stronger effect = lower value
[31] = locus YJL095W, strain BCK1, stronger effect = lower value
[32] = locus YJL128C, strain PBS2, stronger effect = lower value
[33] = locus YJL157C, strain FAR1, stronger effect = lower value
[34] = locus YJR016C, strain ILV3, stronger effect = lower value
[35] = locus YJR066W, strain TOR1 (second series), stronger effect = lower value
[36] = locus YJR066W, strain TOR1, stronger effect = lower value
[37] = locus YKL048C, strain ELM1, stronger effect = lower value
[38] = locus YKL067W, strain YNK1, stronger effect = lower value
[39] = locus YKL101W, strain HSL1, stronger effect = lower value
[40] = locus YKL193C, strain SDS22, stronger effect = lower value
[41] = locus YKL203C, strain TOR2, stronger effect = lower value
[42] = locus YLR113W, strain HOG1, stronger effect = lower value
[43] = locus YLR133W, strain CKI1, stronger effect = lower value
[44] = locus YLR403W, strain SFP1, stronger effect = lower value
[45] = locus YML070W, strain DAK1, stronger effect = lower value
[46] = locus YMR001C, strain CDC5, stronger effect = lower value
[47] = locus YMR205C, strain PFK2 (second series), stronger effect = lower value
[48] = locus YMR277W, strain FCP1, stronger effect = lower value
[49] = locus YNL006W, strain LST8, stronger effect = lower value
[50] = locus YNL020C, strain ARK1, stronger effect = lower value
[51] = locus YNL161W, strain CBK1, stronger effect = lower value
[52] = locus YNL183C, strain NPR1, stronger effect = lower value
[53] = locus YNL207W, strain RIO2, stronger effect = lower value
[54] = locus YNL222W, strain SSU72, stronger effect = lower value
[55] = locus YNL307C, strain MCK1 (second series), stronger effect = lower value
[56] = locus YOL078W, strain AVO1, stronger effect = lower value
[57] = locus YOL136C, strain PFK27, stronger effect = lower value
[58] = locus YOR061W, strain CKA2, stronger effect = lower value
[59] = locus YOR119C, strain RIO1, stronger effect = lower value
[60] = locus YOR231W, strain MKK1, stronger effect = lower value
[61] = locus YOR329C, strain SCD5, stronger effect = lower value
[62] = locus YPL031C, strain PHO85, stronger effect = lower value
[63] = locus YPL153C, strain RAD53, stronger effect = lower value
[64] = locus YPL204W, strain HRR25, stronger effect = lower value
[65] = locus YPL209C, strain IPL1, stronger effect = lower value
[66] = locus YPL256C, strain CLN2, stronger effect = lower value
[67] = locus YPR025C, strain CCL1, stronger effect = lower value
[68] = locus YPR106W, strain ISR1, stronger effect = lower value
[69] = locus YPR111W, strain DBF20, stronger effect = lower value
[70] = strain NNK1, stronger effect = lower value
[71] = strain TSCII, stronger effect = lower value

Measured: normalized growth

CC(=O)Oc1ccc2c(=O)c(Oc3ccc(Cl)cc3)c(C)oc2c1
active: [26] 0.802 | [42] 0.768
inactive: [1] 0.969 | [2] 0.964 | [3] 0.968 | [4] 0.954 | [5] 0.962 | [6] 0.963 | [7] 0.956 | [8] 0.951 | [9] 0.958 | [10] 0.96 | [11] 0.938 | [12] 0.959 | [13] 0.96 | [14] 0.957 | [15] 0.945 | [16] 0.918 | [17] 0.939 | [18] 0.97 | [19] 0.964 | [20] 0.968 | [21] 0.979 | [22] 0.963 | [23] 0.953 | [24] 0.887 | [25] 0.692 | [27] 0.897 | [28] 0.917 | [29] 0.776 | [30] 0.947 | [31] 0.7 | [32] 0.923 | [33] 0.973 | [34] 0.964 | [35] 0.953 | [36] 0.896 | [37] 0.933 | [38] 0.94 | [39] 0.908 | [40] 0.953 | [41] 0.968 | [43] 0.952 | [44] 0.887 | [45] 0.921 | [46] 0.961 | [47] 0.935 | [48] 0.969 | [49] 0.985 | [50] 0.952 | [51] 0.965 | [52] 0.875 | [53] 0.953 | [54] 0.97 | [55] 0.808 | [56] 0.95 | [57] 0.933 | [58] 0.959 | [59] 0.995 | [60] 0.834 | [61] 0.961 | [62] 0.935 | [63] 0.954 | [64] 0.943 | [65] 0.96 | [66] 0.909 | [67] 0.965 | [68] 0.955 | [69] 0.941 | [70] 0.94 | [71] 0.964

FC(F)(F)c1ccc(C2Sc3ccccc3N=C3c4ccccc4CC32)cc1 (configuration not stated)
inactive: [1] 1.01 | [2] 1.03 | [3] 1.01 | [4] 1 | [5] 1.02 | [6] 1.01 | [7] 0.996 | [8] 1 | [9] 0.994 | [10] 1.02 | [11] 1.02 | [12] 1.01 | [13] 1.02 | [14] 0.996 | [15] 1.03 | [16] 0.96 | [17] 1 | [18] 1.01 | [19] 1 | [20] 1.02 | [21] 0.985 | [22] 1.01 | [23] 1.02 | [24] 1.04 | [25] 0.979 | [26] 0.97 | [27] 1.01 | [28] 1.01 | [29] 0.953 | [30] 1 | [31] 0.985 | [32] 0.973 | [33] 1.02 | [34] 1.02 | [35] 0.999 | [36] 0.993 | [37] 0.984 | [38] 1 | [39] 1.04 | [40] 1.01 | [41] 1.1 | [42] 0.87 | [43] 0.987 | [44] 0.991 | [45] 0.981 | [46] 1.02 | [47] 0.995 | [48] 1.02 | [49] 1 | [50] 1.01 | [51] 1.03 | [52] 0.969 | [53] 1.02 | [54] 1.01 | [55] 0.937 | [56] 0.998 | [57] 0.993 | [58] 0.993 | [59] 1.02 | [60] 1 | [61] 1.03 | [62] 1.06 | [63] 1.03 | [64] 1.01 | [65] 1.02 | [66] 0.951 | [67] 1.02 | [68] 0.996 | [69] 0.985 | [70] 1.01 | [71] 1.02
